# Source: PubChem BioAssay
# PNC inhibitor – inhibitors of perinucleolar compartment assembly; PC3M PTB-GFP, PNC prevalence imaging, 16 h; active compounds read low; activity change (PNC), negative = inhibition, % at 10 µM; hit rate 3.1% among 140,000; AID 2417;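 active means readout at or below -70, meaning at least 70% loss of cells showing the perinucleolar compartment, a nuclear body marking cancer cells; inconclusive means readout between -30 and a set limit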;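 further: plate controls were DMSO wells for no effect and camptothecin positive control wells for full effect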
#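 Compounds are pinned in duplicate onto adhered PC3M cells stably expressing GFP-tagged PTB and incubated 16 h at 37 C. Cells are then fixed, nuclei stained with Hoechst, and PNC-positive cells counted.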
# IMPase Li cell – membrane-permeable IMPase blocker, potentiated with lithium; CHO-M1 cells, IP1 TR-FRET (IP-One), carbachol + lithium; Potency, µM (top dose mostly 59.4 µM), for the others: top-dose activity, negative = IMPase inhibition, usual class: inhibitors; hit rate 0.35% among 210,000; AID 1457; active means well fitted inhibition curve with a large enough effect; inconclusive means small, poorly fitted or top-dose-only effect; inactive means no such curve, though single readings can be large or run the other way;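 further: IP1 builds up when IMPase is blocked and the TR-FRET signal falls; potency means the concentration at half of the fitted maximal effect; plate controls were basal vehicle for no effect and high inhibitor control for full effect; nearly all actives have a fitted effect of over 50% in size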
#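 Lithium-sensitised IP1 accumulation assay; M1-expressing CHO cells treated 30 min at 37C with compound. Competitive antibody detection by time-resolved FRET followed a 10 min room-temperature lysis step.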
# ALDH1A1 block – inhibitors of human aldehyde dehydrogenase 1A1 | P00352 | Purified ALDH1A1, NADH fluorescence, propionaldehyde substrate | Potency, µM (highest dose often 75.3 µM), for inactives: top-dose activity, negative = inhibition, hits mostly inhibitors | hit rate 7.3% among 220,000 | AID 1030;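 further: potency means the concentration at half of the fitted maximal effect; plate controls were no enzyme wells and a reference inhibitor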
# Target sequence (P00352 whole entry, looked up): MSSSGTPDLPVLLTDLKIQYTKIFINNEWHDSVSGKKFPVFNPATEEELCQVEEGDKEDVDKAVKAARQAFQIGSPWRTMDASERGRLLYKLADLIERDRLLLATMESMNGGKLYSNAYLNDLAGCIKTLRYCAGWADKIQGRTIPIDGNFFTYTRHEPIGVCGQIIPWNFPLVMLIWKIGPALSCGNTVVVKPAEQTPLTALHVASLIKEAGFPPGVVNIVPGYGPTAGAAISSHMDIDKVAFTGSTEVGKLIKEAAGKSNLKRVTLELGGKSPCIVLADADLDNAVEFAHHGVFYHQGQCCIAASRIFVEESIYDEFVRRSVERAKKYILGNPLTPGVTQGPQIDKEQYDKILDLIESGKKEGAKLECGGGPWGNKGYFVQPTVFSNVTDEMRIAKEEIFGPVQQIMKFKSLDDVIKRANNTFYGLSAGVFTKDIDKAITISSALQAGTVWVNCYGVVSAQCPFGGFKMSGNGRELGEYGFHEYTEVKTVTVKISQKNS
# IMPase inh – cell-permeable inhibitors of inositol monophosphatase (IMPase). CHO-M1 cells, IP1 accumulation, HTRF TR-FRET ratio. inhibition (IP1 accumulation), % at 46.1 µM. 120,000 tested, under 10 active. AID 901; active means well fitted curve in the direction sought with a large enough effect in the signal ratio, not every such curve was filed as active; inconclusive means small, poorly fitted or top-dose-only effect, or a change in a side signal; inactive means no such curve, though single readings can be large or run the other way; the % refers to the signal ratio;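 further: cells stimulated with carbachol in lithium chloride buffer; plate controls were DMSO basal wells for no effect and reference inhibitor wells for full effect; higher means more IMPase inhibition seen as more IP1 and lower FRET ratio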
#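 CHO-M1, 2000 cells/well, cultured 16–30 h; cpd up to 46 uM; carbachol (50 uM solution, stimulation buffer w/ 50 mM LiCl, pH 7.4), 30 min 37C; IP-One TR-FRET, 10 min RT; Ex 320/Em 665, 620; Hill-fit AC50.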
# HPGD inh – HPGD (human) dehydrogenase inhibition. P15428. purified HPGD, NADH fluorescence kinetic, PGE2 substrate. Potency, µM, without a hit: at the highest dose activity change, negative = inhibition, most hits filed as inhibitors. hit rate 4.3% among 150,000; further: potency means the concentration at half of the fitted maximal effect
# Target sequence (P15428 whole entry, looked up): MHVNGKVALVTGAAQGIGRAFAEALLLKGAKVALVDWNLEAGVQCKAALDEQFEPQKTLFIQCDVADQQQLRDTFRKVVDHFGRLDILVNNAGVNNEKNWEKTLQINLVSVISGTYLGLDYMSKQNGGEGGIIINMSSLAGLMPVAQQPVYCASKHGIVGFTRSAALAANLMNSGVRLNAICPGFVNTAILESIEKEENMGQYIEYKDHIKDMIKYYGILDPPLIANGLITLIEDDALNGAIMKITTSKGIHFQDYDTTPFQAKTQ
#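 20 nM HPGD preincubated 15 min at room temperature with compound in 50 mM Tris-HCl pH 8, 0.01% Tween 20. Started with 1 mM NAD+ and 30 uM prostaglandin E2; NADH fluorescence (360/450 nm) read 5 times over 30-s intervals, last minus first.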
# Starred values were filed as active, the others as inactive; ? = inconclusive; nt = no result given; [ ] = dose if it differs, or a comment. Shown are actives, neighbours in structure and some others; about 11% of the full set was active somewhere. Unless noted, the call rests on the fitted dose curve; in most records, active means well fitted inhibition curve with a large enough effect (not every such curve was filed as active); inconclusive means small, poorly fitted or top-dose-only effect, or another doubt; inactive means no such curve, though single readings can be large or run the other way. Unless noted, on the % scale 0 is the no-effect control and ±100 the full control effect.
SMILES,PNC inhibitor,IMPase Li cell,ALDH1A1 block,IMPase inh,HPGD inh
CCOc1ccccc1NC(=S)NCc1ccco1,-28,11%[38.3 µM],28µM*,1,-19%
O=C(CCCC(=O)N1CCc2ccccc21)N1CCc2ccccc21,4,2%[38.3 µM],10%,1,-8%
CCOC(=O)C1(C)C=C(Nc2ccc(OC)cc2)C(=O)N1c1ccc(OC)cc1 (stereo not given),25,-2%,2.8µM*,1,?
O=C(NCc1cccnc1)c1ccccc1[N+](=O)[O-],2,-2%,12%,2,-10%
CCOC(=O)c1c(C)c(C(=O)NCC2CCCO2)c(C)n1CC (stereo not given),?,24%[38.3 µM],?,3,22µM*
Cc1cc(C)nc(SCC(=O)c2ccc3c(c2)OCCO3)n1,?,-3%,2%,4,-27%
CC(=O)OC[C@H]1O[C@@H](O/N=C(\C)CCN2CCCCc3nc(C)c(C)cc32)[C@H](OC(C)=O)[C@@H](OC(C)=O)[C@H]1OC(C)=O,nt,nt,-8%[13.5 µM],nt,nt
O=C(c1ccc(Cl)cc1)c1coc2ccc(O)cc12,6,-2%[38.3 µM],9%,-5,-12%
O=c1cc(O)c2c(=O)n(-c3ccccc3)c3c(c2o1)CCCCCC3,-88*,5%,-7%,nt,-28%
CN(C)CCC(=O)c1ccc(Cl)cc1,?,-19%[38.3 µM],0.11µM*,5,16µM*
O=C(CNc1ccccc1)N/N=C/c1c[nH]c2ccccc12,-119*,-2%,-3%,?,0.13µM*
CCCCC(=O)O[C@]1(C(=O)CO)[C@H](C)C[C@H]2[C@@H]3CCC4=CC(=O)C=C[C@]4(C)[C@@]3(F)[C@@H](O)C[C@@]21C,nt,-8%,0%,nt,1%
CCCCCn1c(=N)c(S(=O)(=O)c2ccccc2)cc2c(=O)n3ccccc3nc21,nt,nt,nt,4,nt
CCCNC(=O)CN(c1cccc(F)c1)S(C)(=O)=O,41,-8%,4%,nt,-2%
c1ccc(-c2ccc(-c3ccccn3)nn2)nc1,-12,-6%[38.3 µM],20µM*,-3,25µM*
CC(C)c1ccccc1NC(=O)COc1ccc(C(=O)NCCc2ccccc2)cc1,2,10%,0%,5,-5%
Cn1cnnc1SCC(=O)Nc1sc2c(c1C(N)=O)CCC2,7,-8%[38.3 µM],?,-5,18µM*
Cn1c(=O)c2c(nc(NC3CCCCC3)n2CC(O)COc2ccccc2)n(C)c1=O (stereo not given),14,-4%[38.3 µM],?,5,-7%
Cc1occc1C(=O)NCc1ccccc1,16,-10%[38.3 µM],-2%,8,-21%
COC(=O)Cc1ccc(NC(=S)N2CCN(c3cc(Cl)ccc3C)CC2)cc1,nt,15%,1%,nt,nt
COC(=O)c1cc(NCc2cccs2)ccc1N1CCOCC1,-22,22%[38.3 µM],18µM*,23,-9%
CCN(CC)CC(=O)N1c2ccccc2Sc2ccc(Cl)cc21,-100*,24%,1%,13,-15%
Cc1ccc(C(C(=O)NC2CCCCC2)N(Cc2cccnc2)C(=O)C2COc3ccccc3O2)o1 (stereo not given),?,20%[38.3 µM],13µM*,-1,-8%
CC1(C)CC(=O)C(C(N)=NC(=O)c2ccccc2)=C(O)C1,nt,12%,10µM*,nt,nt
CCOC(=O)c1ccc(NC(=O)C2(c3ccccc3)CCOCC2)cc1,-29,0%,5%,-3,-6%
SMILES,PNC inhibitor,IMPase Li cell,ALDH1A1 block,IMPase inh,HPGD inh
N#Cc1cc(C#N)c(N2CCN(c3ccccn3)CC2)nc1N,57,28µM*,?,1,-8%
CCOC(=O)c1ccc(NS(=O)(=O)CC)cc1,5,-1%[38.3 µM],5%,14,14µM*
COc1ccc(OC)c(NC(=O)c2cc(-c3cc(Cl)ccc3O)n[nH]2)c1,-16,17%[38.3 µM],-8%,13,?
COC(=O)CSCC(=O)Nc1nnc(-c2ccccc2C)s1,nt,-3%,?,nt,nt
Cc1cccc2c(=O)c(C(=O)NCCCN3CCOCC3)c[nH]c12,-100*,2%,8%,-2,-8%
CC1(C)Cc2nc3nc(SCC(=O)NCc4ccccc4)n(-c4ccccc4)c(=O)c3cc2CO1,99,-3%[38.3 µM],3.5µM*,3,-7%
Cn1cccc1Cc1nnc(SCC(=O)NCc2ccccc2Cl)n1-c1ccc(F)cc1,56,-5%[38.3 µM],-13%,5,-5%
CC(=O)c1cccc2c(O)c(C3=Nc4ccccc4C3=O)[nH]c12,-22,67%,?,59,14µM*
CN(C)S(=O)(=O)c1ccc(C(=O)Nc2ccc(CCC(=O)N3CCCC3)cc2)cc1,?,20%[38.3 µM],22µM*,5,16µM*
O=C(Oc1ccccc1)N1CCC[C@@]2(CCN(c3ccccc3)C2)C1,nt,3%,-13%,nt,-10%
COc1ccc(C)cc1-n1nnnc1SCC(=O)Nc1cc(C)on1,-23,7%,2µM*,2,-4%
COc1ccc(Cc2nnc(N)s2)cc1OC,36,4%,28µM*,-2,32µM*
Oc1c(N=NC(=S)Nc2ccccc2F)c2ccccc2n1Cc1ccccc1F,nt,-13%,20µM*,nt,nt
CCN(CC(=O)Nc1ccc(Cl)c(S(=O)(=O)N(C)C)c1)CC(=O)NC(C)C,nt,7%,5%,nt,nt
CC(=O)Nc1ccc2c(c1)CCCN2C(=O)c1ccccc1,-3,11%[38.3 µM],14µM*,1,0%
N#Cc1ccc(CSc2nnc(NC(=O)c3ccc4ncsc4c3)s2)cc1,nt,7.9µM*,?,nt,nt
O=C(CNCc1ccccc1Cl)Nc1ccc2c(c1)OCCO2,nt,nt,13µM*,nt,nt
COCCn1c(SCC(=O)NNC(=O)c2ccccc2)nc2ccccc2c1=O,?,nt,2%,2,nt
CCOC(=O)C1=C(c2ccccc2)NC(=O)N(C(C)=O)C1c1cccc([N+](=O)[O-])c1 (stereo not given),nt,12%,-4%,nt,nt
CC(C)C(=O)Nc1cccc(C(=O)Nc2nnc(C(F)(F)F)s2)c1,nt,nt,nt,-6,nt
COc1cc2c(cc1OC)CN(C(=O)CCCOc1ccc(Cl)cc1Cl)CC2,?,10%[38.3 µM],13%,4,35µM*
CC(C)Oc1cccc(C(=O)NC(=S)Nc2cccnc2)c1,-13,9%,?,10,-8%
Nc1nnc(SCc2ccc(F)cc2)n1-c1ccccc1,-19,0%,12%,16,-12%
O=C(Nc1nc2ccc3ccccc3c2s1)c1ccc(N2CCCCC2)c([N+](=O)[O-])c1,?,-5%,5%,-8,-6%
COc1ccc(Oc2nc3c(c(=O)n(C)c(=O)n3C)n2Cc2ccccc2Cl)cc1,nt,nt,nt,8,nt
S=C(Nc1ccc2c(c1)OCO2)N1CCN(Cc2ccco2)CC1,nt,3%,12%,nt,nt
Cc1cc(N2CCC(C)CC2)n2nc(C)c(-c3ccccc3)c2n1,-16,25%[38.3 µM],2%,9,?
CC(C)c1nnc(NC(=O)C2c3ccccc3Oc3ccccc32)s1,-21,39%[38.3 µM],?,15,-7%
CCOC(=O)N1CCc2c(sc3nc(SC(C)C)n(N)c(=O)c23)C1,?,nt,4.5µM*,3,nt
